KB-3-1 tox: kills parental KB-3-1 adenocarcinoma cells; KB-3-1 viability, CellTiter-Glo ATP luminescence, 72 h; Potency, µM (highest dose often 46.1 µM), actives largely listed as cytotoxic; 400,000 compounds, 1.4% hits; note: nearly all actives have a fitted effect of over 60% in size
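Cells are dispensed, compounds pinned in, plates held at 37 °C for 72 h, then CellTiter-Glo is added and luminescence read after 10 minutes. Cell line: parental KB-3-1 in phenol-red-free DMEM, 10% FBS.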
HT1080NT lethal: kills 2HG-producing HT-1080-NT fibrosarcoma cells; HT-1080-NT fibrosarcoma viability, CellTiter-Glo ATP luminescence, 48 h; Potency, µM (titrated, usually from 46.1 µM), usual class: cytotoxic; 360,000 compounds, 1.6% hits;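 note: NT is the 2HG producing partner of a matched IDH1 knockdown line; nearly all actives have a fitted effect of over 55% in size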
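Compounds were tested in concentration-response format on HT-1080-NT cells for 48 hours at 37 degrees C. Cell viability came from CellTiter-Glo luminescence; curves were classified by r2, response magnitude and activity.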
KB-V1 cytotox: kills drug-selected multidrug resistant KB-V1 cells; KB-V1 MDR cells viability, CellTiter-Glo, 72 h; Potency, µM (top dose mostly 46.1 µM), actives largely listed as cytotoxic; 400,000 compounds, 3.4% hits; AID 1347076; note: nearly all actives have a fitted effect of over 60% in size
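KB-V1, DMEM (no phenol red) + 10% FBS; cpd pin-transferred, titration series; 72 h, 37 degrees C; CellTiter-Glo, luminescence. Data normalized, curve-fit.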
SW480 rereplic: DNA re-replication induction in SW480 cells | SW480 DNA re-replication, Hoechst DNA content imaging, 48 h | Potency, µM (series often up to 46.1 µM), actives largely listed as activators | 340,000 compounds, 1.8% hits; note: nearly all actives have a fitted effect of over 55% in size
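Treated cells incubate 48 hr (37 C, 5% CO2), are stained 40 min with Hoechst, and nuclear fluorescence is enumerated; a rise in nuclei with high DNA signal marks re-replication.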
MCF10A rereplic: inducers of DNA re-replication in MCF 10A breast cells; MCF 10A DNA re-replication, Hoechst nuclear intensity, 48 h; Potency, µM (series often up to 46.1 µM), usual class: activators; 350,000 compounds, 2.9% hits; AID 624296; note: nearly all actives have a fitted effect of over 50% in size
HT1080 IDH1KD tx: toxicity to HT-1080 IDH1 knockdown cells (counter line) | 360,000 compounds, 2% hits | HT-1080 IDH1 knockdown viability, ATP luminescence, 48 h | Potency, µM (titrated, usually from 46.1 µM), hits mostly cytotoxic
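After a 2 h attachment period, IDH1KD HT-1080 cells took pin-transferred compound for 48 h at 37 °C; ATP-based luminescence after 10 min room-temperature reagent incubation reported viability.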
A number is an active result; 0 = inactive; ? = inconclusive; - = not tested or not shown; [ ] = another dose, or the depositor's remark. Compounds with a hit are over-represented: about 8% of the library has one in this group of screens. Calls come from the whole dose curve; as a rule, active = well fitted curve in the direction sought with a large enough effect; inconclusive = small, poorly fitted or top-dose-only effect, or another doubt; inactive = no such curve, though single readings can be large; an effect the other way counts as inactive or inconclusive.

SMILES | KB-3-1 tox | HT1080NT lethal | KB-V1 cytotox | SW480 rereplic | MCF10A rereplic | HT1080 IDH1KD tx
CC1(C)OC2OC(C(=O)N/N=C/c3cc(Br)ccc3O)C3OC(C)(C)OC3C2O1 (configuration not stated) | 0 | 0 | 9.2µM | 16µM | ? | ?
O=C(/C=C/c1ccccc1)c1ccc2ccccc2c1 | 0 | 23µM | 0 | 0 | ? | ?
Cc1ccc(/C=C/C(=O)OCC(=O)NCCN2C(=O)CSC2=O)cc1 | 0 | ? | 0 | ? | 0 | 0
Cc1ccc(C(=O)N/C(=C\c2ccc(-c3cc(Cl)ccc3Cl)o2)C(=O)NCc2cccnc2)cc1 | ? | 0 | 16.4µM | 0 | 0 | 0
COCCNC(=O)c1c(N)n(CCC2=CCCCC2)c2nc3ccccc3nc12 | ? | 0 | ? | 21µM | 15µM | 0
COc1cc2c(cc1OC)C(c1ccc3c(c1)OCO3)C1=C(CC(C)(C)CC1=O)N2 (configuration not stated) | 0 | 0 | 0.73µM | 0 | ? | 0
Cc1nn(Cc2noc(C(=O)NCc3cccc(F)c3)n2)c(C)c1Br | 0 | - | 0 | - | - | -
Cc1cccc(C)c1NC(=O)CCC(=O)N1Cc2ccccc2Oc2ncccc21 | 0 | - | 0 | - | - | -
CCN(CC)S(=O)(=O)c1cc(C(=O)N(C)CC(=O)Nc2ccc(Cl)cc2)ccc1Cl | 0 | 0 | 0 | 0 | 0 | 0
O=C(CCCN1C(=O)/C(=C/c2ccccc2Cl)SC1=S)NNC(=O)c1ccncc1 | ? | 0 | 0 | 0 | 13µM | 0
CCOC(=O)C1=CCC2C(=O)N(CC)C(=O)C12 (configuration not stated) | 0 | 0 | 0 | - | - | 0
CC(=O)c1cccc(NC(=O)C2Cc3c(-c4ccco4)ccnc3O2)c1 (configuration not stated) | ? | 0 | 4.6µM | - | - | 0
Cc1ccc(Cn2c(/C=C/c3ccco3)nc3ccccc32)cc1 | 0 | 0 | ? | 0 | 0 | ?
CCOC(=O)COc1ccc(/C=C(\C#N)c2nc3ccc(C)cc3[nH]2)cc1OC | 18µM | - | ? | - | - | -
Cc1cc(C)c2cc(C#N)c(N3CCCN(C(=O)c4cnccn4)CC3)nc2c1 | 0 | 0 | ? | 0 | 20.6µM | 0
O=C(c1ccc(Cl)c(S(=O)(=O)N2CCOCC2)c1)N1CCN(c2ccccn2)CC1 | 0 | 0 | 0 | 0 | 0 | 0
Cc1cccc(N2C(=O)CC(SC(=Nc3ccccc3)Nc3ccccc3)C2=O)c1 (configuration not stated) | ? | 0 | 18µM | 0 | 0 | 0
COC(=O)c1ccccc1NC(=O)c1cnc(Nc2ccc(OC)cc2)c2ccccc12 | 0 | - | 0 | - | - | -
CNC(=O)/C(C#N)=C/c1c(N2CCN(c3ccc(OC)cc3)CC2)nc2c(C)cccn2c1=O | 0 | 0 | 0 | 0 | 21µM | 0
Cc1ccc2c(c1)nnn2C1CCN(S(=O)(=O)c2cccc(S(=O)(=O)N(C)C)c2)CC1 | 0 | 0 | 0 | 0 | 0 | 0
CCCCCCC(C)NC(=S)Nc1cc(S(=O)(=O)N(C)C)ccc1C (configuration not stated) | ? | 0 | ? | ? | 18µM | ?
COc1cc2c(cc1OC)/C(=C/c1ccc(Cl)cc1)C(=O)OC2 | 0 | ? | 0 | ? | 13µM | ?
O=C(/C=C/c1c[nH]c2ccccc12)c1ccccc1 | 0 | 0 | 0 | 18µM | ? | 0
c1ccc(-n2cnc3cc(NCc4ccccn4)ccc32)cc1 | 0 | 0 | 0 | 21µM | 5.8µM | 0
CC(C)(Cc1c[nH]c2ccccc12)NCC(O)COc1ccccc1C#N (configuration not stated) | - | - | - | ? | 0 | -
SMILES | KB-3-1 tox | HT1080NT lethal | KB-V1 cytotox | SW480 rereplic | MCF10A rereplic | HT1080 IDH1KD tx
Fc1ccc(-n2cc(CNCCc3ccccn3)c(-c3ccccc3Cl)n2)cc1 | ? | 20.6µM | 20.6µM | 0 | ? | 20.6µM
C/C(=N\NC(=O)c1cc(C)nc2ccccc12)c1ccncc1 | ? | ? | ? | 5.2µM | 12µM | 7.3µM
CCC(C)C1NC(=O)C(CCNCS(=O)(=O)O)NC(=O)C(NC(=O)C(CCNCS(=O)(=O)O)NC(=O)C(NC(=O)C(CCNCS(=O)(=O)O)NC(=O)CCCCC(C)C)C(C)O)CCNC(=O)C(C(C)O)NC(=O)C(CCNCS(=O)(=O)O)NC(=O)C(CCNCS(=O)(=O)O)NC(=O)C(C(C)CC)NC1=O (configuration not stated) | - | - | - | 0 | ? | -
CN(C)S(=O)(=O)c1ccc(C(=O)Nc2nnc(-c3cccs3)o2)cc1 | 0 | 0 | ? | 0 | ? | ?
O=C(NCc1cccnc1)[C@@H]1CC=C[C@@H]2CCN(C3CCCCC3)C(=O)[C@@H]21 | 0 | - | 0 | - | - | -
O=C(CCS(=O)(=O)c1ccccc1)N(CCCN1CCOCC1)c1nc2c(F)cccc2s1 | ? | 0 | ? | 23.1µM | 13µM | ?
CCOc1ccc(S(=O)(=O)NCc2ccncc2)cc1NC(=O)c1ccccc1 | 0.58µM | 3.7µM | ? | 0 | ? | 23µM
CC(C)(C)c1ccc(C(=O)C[n+]2ccc(Cl)c3ccc(Cl)cc32)cc1 | 0.26µM | - | ? | - | - | -
CN(C)S(=O)(=O)c1ccc2c(c1)C(=O)c1cc(S(=O)(=O)N(C)C)ccc1CC2 | 0 | - | 0 | 0 | 0 | -
Cn1c(SCC(=O)Nc2ccccc2)nc2c([nH]c3ccccc32)c1=O | 0 | 0 | 0 | 0 | 18µM | 0
CCOc1ccccc1C(=O)NC(C(=O)N(C)Cc1ccc2c(c1)OCO2)C(C)C (configuration not stated) | 0 | 0 | ? | 0 | 0 | 0
Cc1cc(C)c(OCC(=O)N/N=C/c2ccc3c(c2)OCO3)c(C)c1 | ? | 18µM | 0 | ? | 2.9µM | 13µM
COc1ccc(OC)c(NS(=O)(=O)c2ccccc2)c1 | 0 | - | 0 | - | - | -
Cc1nc(/N=C\c2ccc(N(C)C)cc2)sc1C | 0 | 0 | 0 | 0 | 0 | 0
COc1ccc(C(=O)Nc2nnc(S(=O)(=O)N3CCN(c4ccc(C)cc4)CC3)s2)cc1 | 0 | - | 0 | - | - | -
N#C/C(=C\c1ccccc1[N+](=O)[O-])C(=O)NCc1ccccc1 | 0 | 0 | 0 | ? | ? | 0
CCC1CCCCN1C(=O)c1cc(-c2ccc(Cl)c(Cl)c2)on1 (configuration not stated) | 0 | 0 | 21µM | 0 | ? | 0
CCCc1cc(C(=O)Nc2c(C)nn(Cc3c(Cl)cccc3Cl)c2C)no1 | 0 | - | ? | - | - | -
O=C(NCCc1ccc2c(c1)OCCO2)c1cc(S(=O)(=O)N2CCCC2)ccc1Br | ? | 0 | 20.6µM | 0 | 0 | 0
CCCNCC1C(Oc2ccc(Cl)cc2Cl)C(=O)N1c1cccc(C)c1C (configuration not stated) | 0 | ? | ? | ? | ? | ?
Cc1nn(Cc2c(F)cccc2Cl)c(C)c1NC(=O)C1CC1 | 0 | 0 | 0 | 0.52µM | 0 | 0
N#C/C(=C/c1ccc(OCc2ccc(C(=O)O)cc2)cc1)C(=O)Nc1ccccc1 | 0 | 0 | 0 | 0 | 0 | 0
COC(=O)N/N=C(\C)c1ccc(OC(F)F)cc1 | 0 | 0 | ? | 0 | 0 | 0
COCC(=O)Nc1ccccc1NC(C)=O | 0 | 0 | 0 | 0 | 0 | 0

Screening data from PubChem.
